PubChem BioAssay (NCATS)
Inconclusive results are not listed. Calls of active or inactive are those of the source. The call rests on the fitted dose curve; in most records, active means well fitted inhibition curve with a large enough effect; inconclusive means small, poorly fitted or top-dose-only effect; inactive means flat fitted curve, though single readings scatter.

What was measured:
Assay in all cases: qHTS profiling for inhibitors of Plasmodium falciparum proliferation (AID 504749); further: nearly all actives have a fitted effect of over 60% in size
Conditions in all cases: P. falciparum in erythrocytes, SYBR Green DNA, 72 h; series mostly up to 28.7 µM
CP256 = tested on: CP256
Outline: (§1)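 P. falciparum-infected erythrocytes (0.3% parasitemia, 2.5% hematocrit) incubated with compound 72 h at 37 C, 5% CO2. Parasite DNA detected by SYBR Green after lysis, overnight at room temperature; normalised to 0.29 uM artemisinin and DMSO.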

CP260 = tested on: CP260
Outline: as §1

CP262 = tested on: CP262
Outline: as §1

CP265 = tested on: CP265
Outline: as §1

CP266 = tested on: CP266
Outline: as §1

CP268 = tested on: CP268
Outline: as §1

CP269 = tested on: CP269
Outline: as §1

CP286 = tested on: CP286
Outline: as §1

CP291 = tested on: CP291
Outline: as §1

CP297 = tested on: CP297
Outline: as §1

CP305 = tested on: CP305
Outline: as §1

CP315 = tested on: CP315
Outline: as §1

CP325 = tested on: CP325
Outline: as §1

CP329 = tested on: CP329
Outline: as §1

CP335 = tested on: CP335
Outline: as §1

DFO2036 = tested on: DFO2036
Outline: as §1

DIV14 = tested on: DIV14
Outline: as §1

DIV17 = tested on: DIV17
Outline: as §1

DIV30 = tested on: DIV30
Outline: as §1

Dd2 = tested on: Dd2
Outline: as §1

ECU = tested on: ECU
Outline: as §1

FAB9 = tested on: FAB9
Outline: as §1

GB4 = tested on: GB4
Outline: as §1

HB3 = tested on: HB3
Outline: as §1

ICS = tested on: ICS
Outline: as §1

JCK = tested on: JCK
Outline: as §1

N140 = tested on: N140
Outline: as §1

P93_24 = tested on: P93_24
Outline: as §1

P94_40 = tested on: P94_40
Outline: as §1

PAD = tested on: PAD
Outline: as §1

PC15 = tested on: PC15
Outline: as §1

PC26 = tested on: PC26
Outline: as §1

PC49 = tested on: PC49
Outline: as §1

SC27B = tested on: SC27B
Outline: as §1

TAB109 = tested on: TAB109
Outline: as §1

TAB113 = tested on: TAB113
Outline: as §1

TAB165 = tested on: TAB165
Outline: as §1

W2 = tested on: W2
Outline: as §1

Measured: Potency

C[N+]1([O-])[C@H]2CC[C@H]1CC(OC(=O)[C@@H](CO)c1ccccc1)C2 (stereo partly drawn)
inactive: all assays above
